{"source": "PubChem BioAssay AID1619", "about": "(SRMLSC, 2009)", "note": "Among all 220,000 compounds or so, about 830 (0.38%) were called active. Not all results are given here. Entries with a potency or affinity are not part of this list. A number with no mark means an inactive call.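 The calls were made as follows: active = compound inhibiting the enzyme by more than half at any dose during confirmatory dose-response retesting; inconclusive = strong single-dose inhibitors picked by rank but not retested; inactive = the rest.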"}
{"target": "Leucine aminopeptidase (Plasmodium falciparum (isolate 3D7)) (UniProt Q8IL11)", "sequence (Q8IL11 whole entry, looked up)": "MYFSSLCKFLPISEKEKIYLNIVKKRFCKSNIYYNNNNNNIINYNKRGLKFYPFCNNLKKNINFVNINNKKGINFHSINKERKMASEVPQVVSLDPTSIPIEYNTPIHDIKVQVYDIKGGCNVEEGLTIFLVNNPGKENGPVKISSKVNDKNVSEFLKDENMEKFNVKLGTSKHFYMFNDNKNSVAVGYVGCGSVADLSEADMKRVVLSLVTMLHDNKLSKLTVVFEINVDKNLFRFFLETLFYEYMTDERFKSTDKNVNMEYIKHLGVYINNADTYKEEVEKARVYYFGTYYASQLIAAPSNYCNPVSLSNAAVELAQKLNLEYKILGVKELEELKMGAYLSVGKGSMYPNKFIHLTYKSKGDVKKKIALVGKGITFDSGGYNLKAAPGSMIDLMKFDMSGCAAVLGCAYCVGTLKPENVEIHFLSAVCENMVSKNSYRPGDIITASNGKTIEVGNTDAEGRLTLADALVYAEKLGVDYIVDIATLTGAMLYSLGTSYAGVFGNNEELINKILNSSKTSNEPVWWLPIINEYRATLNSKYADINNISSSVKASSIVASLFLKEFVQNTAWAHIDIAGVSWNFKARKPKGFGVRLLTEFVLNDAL", "experiment": "P. falciparum M17LAP inhibitors, primary screen, biochemical, fluorogenic H-Leu-NHMec substrate, 1536-well (AID 1619);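 also: plate controls were full reaction with DMSO carrier for no effect and no enzyme background for full effect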", "conditions": "recombinant M17LAP, H-Leu-NHMec fluorogenic kinetic assay; at 30 µM; stronger effect = higher value", "units": {"inhibition": "%"}}
{"smiles": "CCOCCCn1c(=O)c(NC(=O)c2ccc(OCC)cc2)c2n(c1=S)CCCCC2", "inhibition": 10.1}
{"smiles": "O=C(NCC1CCCO1)C1C2C=CC3(CN(Cc4cccs4)C(=O)C13)O2", "note": "(centres undefined)", "inhibition": 15.4}
{"smiles": "O=C(NC1CCCC1)C1C2C=CC3(CN(Cc4cccs4)C(=O)C13)O2", "note": "(centres undefined)", "inhibition": -3.35}
{"smiles": "Cc1ccc(S(=O)(=O)N(C)CCCC(=O)NC(C)(C)C)cc1", "inhibition": -1.26}
{"smiles": "O=C1CN(S(=O)(=O)c2ccc(Cl)cc2)CC(=O)N1CCc1ccccc1", "inhibition": -1.31}
{"smiles": "COc1ccc(C2=Nn3c(nnc3-c3ccccc3OC)SC2)cc1OC", "inhibition": 26.3}
{"smiles": "CCOc1ccc(C2=Nn3c(nnc3-c3ccccc3OC)SC2)cc1", "inhibition": 8.39}
{"smiles": "CC(=O)Nc1nc(CCN2C(=O)c3ccccc3C2=O)cs1", "inhibition": 0.9}
{"smiles": "Cc1cccc2cc(C(c3nnnn3CC3CCCO3)N3CCCc4ccccc43)c(=O)[nH]c12", "note": "(centres undefined)", "inhibition": 10.5}
{"smiles": "CC(C)c1ccc(O)c(NC(=O)c2cccnc2)c1", "inhibition": 7.21}
{"smiles": "CN1C2CCC1/C(=C\\c1ccccc1Cl)C(=O)/C2=C\\c1ccccc1Cl", "inhibition": 3.79}
{"smiles": "CN1C2CCC1/C(=C\\c1ccccc1)C(=O)/C2=C\\c1ccccc1", "inhibition": 5.66}
{"smiles": "O=c1[nH]cnc2scc(-c3cccs3)c12", "inhibition": -7.24}
{"smiles": "COc1ccc(OC)c(S(=O)(=O)n2nnc3ccccc32)c1", "inhibition": 56.9}
{"smiles": "COc1ccc(Cl)cc1S(=O)(=O)n1nnc2ccccc21", "inhibition": 49}
{"smiles": "O=S(=O)(Nc1cccc(-c2ccc3nncn3n2)c1)c1ccc(Cl)s1", "inhibition": 26.4}
{"smiles": "CN(C)c1cccc(-c2nnc(SCCCC#N)o2)c1", "inhibition": -3.34}
{"smiles": "CCOC(=O)Cc1csc(NC(=O)NC2(C(F)(F)F)Oc3ccc(Cl)cc3O2)n1", "note": "(centres undefined)", "inhibition": 52.5}
{"smiles": "CCOC(=O)Cc1csc(NC(=O)NC2(C(F)(F)F)Oc3ccccc3O2)n1", "inhibition": 6.11}
{"smiles": "C=CCn1c(COC)nnc1SCC(=O)c1ccc(F)cc1", "inhibition": -1.58}
{"smiles": "Cc1ccc(C(=O)NN2C(=O)CSC2=S)cc1", "inhibition": 33.1}
{"smiles": "CC(C)(C)c1ccc(C(=O)NN2C(=O)CSC2=S)cc1", "inhibition": 5.92}
{"smiles": "COc1ccccc1CNC(=O)CN1C(=O)C(C)N(c2ccc(C)cc2)C1=O", "note": "(centres undefined)", "inhibition": -0.45}
{"smiles": "Cc1c(Nc2nc3ccccc3nc2NS(=O)(=O)c2cccs2)c(=O)n(-c2ccccc2)n1C", "inhibition": 35.4}
{"smiles": "Cc1ccc(Nc2nc3ccccc3nc2Nc2c(C)n(C)n(-c3ccccc3)c2=O)cc1", "inhibition": -3.59}
{"smiles": "O=S(=O)(Nc1nc2ccccc2nc1NCCO)c1cccc(Cl)c1", "inhibition": 45}
{"smiles": "Cc1c(NS(=O)(=O)c2ccccc2)c(=O)n(-c2ccccc2)n1C", "inhibition": -14.2}
{"smiles": "Cc1c(Nc2nc3ccccc3nc2N2CCN(c3ccccc3)CC2)c(=O)n(-c2ccccc2)n1C", "inhibition": 9.74}
{"smiles": "O=S(=O)(Nc1nc2ccccc2nc1NCC1CCCO1)c1cccc(Cl)c1", "note": "(centres undefined)", "inhibition": 12.2}
{"smiles": "Cc1ccc(N(Cc2cc3ccccc3[nH]c2=O)S(=O)(=O)c2ccccc2)cc1", "inhibition": 9.01}
{"smiles": "CCN(CC)C(=O)CSc1nnc(-c2ccc(S(=O)(=O)N3CCCC3)cc2)o1", "inhibition": -8.97}
{"smiles": "CCOC(=O)C1=NNC2C(=O)N(Cc3ccccc3)C(=O)C12", "note": "(centres undefined)", "inhibition": 5.31}
{"smiles": "COC(=O)C1=C(C)N(c2ccc(OC)cc2)C(C)=C(C(=O)OC)C1c1ccc(OC)cc1", "inhibition": -14.2}
{"smiles": "Cc1nc2ccccc2c2c1C(=O)NC2=O", "inhibition": -0.48}
{"smiles": "CCOC(=O)C1CCN(c2cc(=O)n(C3CCCCC3)c(=O)[nH]2)CC1", "inhibition": 7.51}
{"smiles": "CS(=O)(=O)N(CC(=O)Nc1ccc(S(=O)(=O)N2CCOCC2)cc1)c1ccccc1Cl", "inhibition": 12.3}
{"smiles": "COc1ccccc1Cn1[nH]nnc1=S", "inhibition": 5.05}
{"smiles": "COc1ccc([C@H]2[C@H](C(=O)OC(C)(C)C)N3N=Cc4ccccc4C3C23C(=O)c2ccccc2C3=O)cc1OC", "note": "(some centres undefined)", "inhibition": 21.8}
{"smiles": "COc1ccc([C@H]2[C@H](C(=O)OC(C)(C)C)N3N=Cc4ccccc4C3C23C(=O)c2ccccc2C3=O)c(OC)c1", "note": "(some centres undefined)", "inhibition": 34.9}
{"smiles": "CC(C)CCn1nnnc1C(c1ccc(N(C)C)cc1)N1CCN(C(=O)c2ccco2)CC1", "note": "(centres undefined)", "inhibition": 8.08}
{"smiles": "O=C(O)c1ccc(NC(=O)C2CC=CCC2C(=O)O)cc1", "note": "(centres undefined)", "inhibition": 2.25}
{"smiles": "COC(=O)c1cc(C)sc1NC(=O)C1CC=CCC1C(=O)O", "note": "(centres undefined)", "inhibition": 36.3}
{"smiles": "CC1=C(C)CC(C(=O)NNC(=O)c2cccc(Cl)c2)C(C(=O)O)C1", "note": "(centres undefined)", "inhibition": 27.5}
{"smiles": "O=C(O)C1CC=CCC1C(=O)NNc1ccccc1", "note": "(centres undefined)", "inhibition": 1.11}
{"smiles": "O=C(NNC(=O)C1CC1c1ccccc1)Nc1cccc(Cl)c1", "note": "(centres undefined)", "inhibition": -2.69}
{"smiles": "O=C(O)C1CC=CCC1C(=O)Nc1cccnc1", "note": "(centres undefined)", "inhibition": 20.5}
{"smiles": "COC(=O)c1cc(NC(=O)C2CC2)cc(C(=O)OC)c1", "inhibition": 4.68}
{"smiles": "O=C(CCSc1ccccc1)NC1CCCCCC1", "inhibition": 2.59}
{"smiles": "COc1ccc(C(=O)NCCCCCC(=O)N/N=C/c2ccco2)cc1OC", "inhibition": -1.79}
{"smiles": "C=CCn1c(-c2ccc(OC)c(OC)c2)n[nH]c1=S", "inhibition": 13.8}
{"smiles": "COc1ccc(S(=O)(=O)Nc2ccc3c(c2)OCO3)cc1", "inhibition": -4.98}
{"smiles": "COc1ccccc1NC(=S)NCCSc1ccc(Cl)cc1", "inhibition": -3.97}
{"smiles": "O=C(Nc1nccs1)c1ccc(S(=O)(=O)N2CCOCC2)cc1", "inhibition": 7.17}
{"smiles": "CCCC1=C(C(=O)OCC)C(c2ccncc2)n2ncnc2N1", "note": "(centres undefined)", "inhibition": 5.84}
{"smiles": "CC1=CC(C#N)(C#N)C(C#N)(C#N)C(c2ccccc2)N1", "note": "(centres undefined)", "inhibition": -40.9}
{"smiles": "O=C(O)C1CC=CCC1C(=O)Nc1cccc(C(=O)N2CCCCC2)c1", "note": "(centres undefined)", "inhibition": 40.8}
{"smiles": "O=C(O)C1CCCCC1C(=O)NCCc1cccc(Cl)c1", "note": "(centres undefined)", "inhibition": 75}
{"smiles": "O=C(Nc1cccc([N+](=O)[O-])c1)C1C2CC/C=C\\CCC21", "note": "(centres undefined)", "inhibition": 0.68}
{"smiles": "O=C(O)C1C2C=CC(C2)C1C(=O)Nc1cccc(F)c1", "note": "(centres undefined)", "inhibition": 23.1}
{"smiles": "O=C(O)C1CC=CCC1C(=O)NCCc1ccccc1", "note": "(centres undefined)", "inhibition": 42}
{"smiles": "O=C(Nc1nccs1)c1ccc(NC(=O)c2ccco2)cc1", "inhibition": 9.18}
{"smiles": "O=C(O)C1CC=CCC1C(=O)Nc1cccc([N+](=O)[O-])c1", "note": "(centres undefined)", "inhibition": 14.2}
{"smiles": "O=C(O)C1CCCCC1C(=O)Nc1nccs1", "note": "(centres undefined)", "inhibition": 15.9}
{"smiles": "O=C(Nc1nc(-c2ccccc2)cs1)C1c2ccccc2Oc2ccccc21", "inhibition": 1.51}
{"smiles": "Cc1ccc(Cn2c(=O)cc(C(=O)O)c3ccccc32)cc1", "inhibition": -52.6}
{"smiles": "CC(C)CC(=O)N1CCN(S(C)(=O)=O)CC1", "inhibition": 9.33}
{"smiles": "CCCc1cc(C(=O)N2CCN(S(=O)(=O)c3ccc(OC)c(OC)c3)CC2)cs1", "inhibition": -3.16}
{"smiles": "COc1ccc(Cl)cc1C(=O)N(Cc1nc(-c2cccc(C)c2)no1)C(C)C", "inhibition": -1.6}
{"smiles": "CC(C)(C)c1ccc(C(=O)Nc2ccc(O)c3c(=O)cc(-c4cccc(Cl)c4)oc23)cc1", "inhibition": 0.21}
{"smiles": "Cc1nnc(-c2cnn(C)c2N)n1CCCN(C)C", "inhibition": -1.24}
{"smiles": "Cc1ccccc1N1CCN(C(=O)CN2C(=O)c3ccccc3C2=O)CC1", "inhibition": -9.93}
{"smiles": "O=C(Nc1ccc2nsnc2c1)c1cccs1", "inhibition": 6.9}
{"smiles": "Cc1ccc(S(=O)(=O)Oc2ccccc2/C=N/Nc2ccc(C(=O)O)cc2)cc1", "inhibition": 28}
{"smiles": "CC(=O)CC(C)(C)Nc1nc2ccc([N+](=O)[O-])cc2o1", "inhibition": 13.3}
{"smiles": "COC(=O)c1ccc(C)c(NS(=O)(=O)c2ccc(C)c([N+](=O)[O-])c2)c1", "inhibition": 1.7}
{"smiles": "O=C1C2CCCN2C(c2ccc(F)cc2)N1c1nccs1", "note": "(centres undefined)", "inhibition": 0.99}
{"smiles": "Cc1cccc(Oc2ccc(NC(=O)C3CC=CCC3C(=O)O)cc2)c1", "note": "(centres undefined)", "inhibition": 2.18}
{"smiles": "Cc1cc(C)cc(Oc2ccc(NC(=O)C3CC=CCC3C(=O)O)cc2)c1", "note": "(centres undefined)", "inhibition": 5.05}
{"smiles": "Cc1cccc(-n2c(CNC(=O)c3ccc(S(=O)(=O)N(C)C)cc3)nnc2SCC(=O)Nc2ccc(F)cc2)c1", "inhibition": -5.07}
{"smiles": "COc1cccc(CNc2nc3nc(C)cc(=O)n3[nH]2)c1", "inhibition": -3.52}
{"smiles": "CC(C)(C)c1ccc(OC(=O)CN2C(=O)C3C4CCC(C4)C3C2=O)cc1", "note": "(centres undefined)", "inhibition": -0.46}
{"smiles": "CC(=O)Nc1cccc(C(=O)Nc2ccccc2C(=O)O)c1", "inhibition": 4.74}
{"smiles": "Cc1ccc(SCC(=O)Nc2ccccc2C(=O)O)cc1", "inhibition": -12.3}
{"smiles": "CCOC(=O)c1cnc2c([N+](=O)[O-])cnn2c1C", "inhibition": 12.8}
{"smiles": "Cc1c(C(=O)O)cnc2c([N+](=O)[O-])cnn12", "inhibition": 12.2}
{"smiles": "Cc1cnc2c(C(=O)O)cnn2c1", "inhibition": 13.5}
{"smiles": "O=C(O)c1cc2ncc(-c3[nH]ncc3[N+](=O)[O-])cn2n1", "inhibition": 15.3}
{"smiles": "Cc1ccc(NC(=O)/C(Cl)=C/c2ccccc2)cc1C", "inhibition": 0.91}
{"smiles": "Cc1ccc(S(=O)(=O)N2CCN(c3ccc([N+](=O)[O-])c(NCCN4CCOCC4)c3)CC2)cc1", "inhibition": 3.35}
{"smiles": "CC(=O)Nc1nc(C)c(Oc2ccc(Cl)cc2Cl)c(=O)[nH]1", "inhibition": 7.16}
{"smiles": "Cc1sc(NC(=O)C2C3CCC(O3)C2C(=O)O)nc1-c1ccc(CC(C)C)cc1", "note": "(centres undefined)", "inhibition": 6.67}
{"smiles": "Cc1sc(NC(=O)c2cc3ccccc3oc2=O)c(C(=O)OC(C)C)c1-c1ccccc1", "inhibition": 5.06}
{"smiles": "O=C(O)C1C2CCC(O2)C1C(=O)NCc1ccc(Cl)cc1", "note": "(centres undefined)", "inhibition": 2.78}
{"smiles": "CC(C)OC(=O)c1cc(NC(=O)C2C3CCC(O3)C2C(=O)O)cc(C(=O)OC(C)C)c1", "note": "(centres undefined)", "inhibition": 2.91}
